HT1080-NT tox: qHTS for induction of synthetic lethality in tumor cells producing 2HG: qHTS for the HT-1080-NT fibrosarcoma cell line; HT-1080-NT fibrosarcoma viability, CellTiter-Glo ATP luminescence, 48 h; Potency, µM (top dose mostly 46.1 µM), inactives show top-dose activity, negative = less viability, usual class: cytotoxic; 360,000 compounds, 1.6% hits;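 note: NT is the 2HG producing partner of a matched IDH1 knockdown line; 0% = DMSO-treated cells and -100% = media-only wells without cells; nearly all actives have a fitted effect of over 55% in size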
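Fibrosarcoma NT cells, 750 per well in 5% FBS RPMI, were exposed to compound for 48 hours. Viability: CellTiter-Glo luminescence.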
SW480 rerep: A quantitative high throughput screen for small molecules that induce DNA re-replication in SW480 colon adenocarcinoma cells; SW480 DNA re-replication, Hoechst DNA content imaging, 48 h; Potency, µM (series often up to 46.1 µM), for inactives: top-dose re-replication activation, most hits filed as activators; 340,000 compounds, 1.8% hits; note: % of control where 0% means no effect; nearly all actives have a fitted effect of over 55% in size
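Quantitative HTS format with DMSO vehicle controls; 48 hr drug incubation at 37 C, then 40 min Hoechst staining and scanning imager measurement at 405 nm excitation.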
MCF10A rerep: A quantitative high throughput screen for small molecules that induce DNA re-replication in MCF 10a normal breast cells; Potency, µM (highest dose often 46.1 µM), for the others: top-dose activity, positive = re-replication, actives largely listed as activators; MCF 10A DNA re-replication, Hoechst nuclear intensity, 48 h; AID 624296, 2012; 350,000 compounds, 2.9% hits; note: % of control where 0% means no effect; nearly all actives have a fitted effect of over 50% in size
HT1080 IDH1KD tx: qHTS for induction of synthetic lethality in tumor cells producing 2HG: qHTS for the HT-1080-IDH1KD cell line; HT-1080 IDH1 knockdown viability, ATP luminescence, 48 h; Potency, µM (series often up to 46.1 µM), without a hit: at the top dose activity, negative = toxicity, most hits filed as cytotoxic; 360,000 compounds, 2% hits; AID 686971, 2013;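 note: 0% = DMSO wells and -100% = cell-free medium wells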
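CellTiter-Glo luminescence after 48 h compound exposure at 37 degrees C of IDH1-knockdown HT-1080 cells in 5% FBS RPMI. %Activity scaled between DMSO wells and cell-free media wells, with curves fitted and assigned curve classes.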
KB-V1 cytotox: qHTS assay for MDR1-selective chemotherapeutics: Primary screen using the drug-selected MDR subline cells KB-V1. Potency, µM (doses to about 46.1 µM), usual class: cytotoxic. 400,000 compounds, 3.4% hits. KB-V1 MDR cells viability, CellTiter-Glo, 72 h; note: % is set by controls: 0 for no effect and ±100 for the full control effect; nearly all actives have a fitted effect of over 60% in size
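Cytotoxicity toward P-gp-expressing KB-V1 cells was determined as loss of CellTiter-Glo luminescence after 72 h at 37 degrees C. Compounds were tested in quantitative HTS format across a concentration range, with curves fitted to normalized data.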
KB-3-1 cytotox: qHTS assay for MDR1-selective chemotherapeutics: Primary screen using the parental adenocarcinoma cell KB-3-1 | KB-3-1 viability, CellTiter-Glo ATP luminescence, 72 h | Potency, µM (series often up to 46.1 µM), hits mostly cytotoxic | 400,000 compounds, 1.4% hits | AID 1347075, 2019; note: % is set by controls: 0 for no effect and ±100 for the full control effect; nearly all actives have a fitted effect of over 60% in size
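Here the drug-naive KB-3-1 line serves as comparator for MDR sub-line selectivity; cells received compound titrations, 72 h at 37 °C, then CellTiter-Glo readout.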
An asterisk follows results filed as active; i = inactive; u = inconclusive; x = no result shown; [ ] = remark or other dose. This is a sample that favours compounds with a hit; in the whole collection about 8% have one here. Calls come from the whole dose curve; as a rule, active = well fitted curve in the direction sought with a large enough effect; inconclusive = small, poorly fitted or top-dose-only effect, or another doubt; inactive = no such curve, though single readings can be large; an effect the other way counts as inactive or inconclusive. Potency is the fitted concentration of half-maximal effect.

SMILES	HT1080-NT tox	SW480 rerep	MCF10A rerep	HT1080 IDH1KD tx	KB-V1 cytotox	KB-3-1 cytotox
CC(=O)N1CCN(c2ccc(NCc3ccc(F)cc3)cc2)CC1	9%	3%	-1%	5%	i	i
COc1ccc(C(=O)c2ccc(C)cc2)c(OC)c1OC	u	u	16µM*	18µM*	u	u
O=C1c2[nH]nc(-c3ccccc3O)c2C(c2ccc(F)cc2)N1Cc1ccco1 (stereo not drawn)	u	u	u	u	6.5µM*	u
OC(c1ccc(F)cc1)c1nc(-c2ccccc2)cs1 (stereo not drawn)	-1%	x	x	-22%	i	i
OC(c1cc(C(F)(F)F)nc2c(C(F)(F)F)cccc12)C1CCCCN1 (stereo not drawn)	13µM*	u	u	10µM*	u	u
CCOC(=O)[C@]12CCCC=C1N(Cc1ccccc1)C(=O)[C@H](CC(=O)N1CCOCC1)C2	13%	x	x	2%	u	i
COc1cc(NC(=O)CN(C)S(=O)(=O)c2ccc3c(c2)CCC(=O)N3)cc(OC)c1	0%	-10%	-2%	-2%	i	i
COc1ccc(-n2c(SCC(=O)Nc3cccc(C(=O)O)c3)nnc2-c2ccco2)cc1	16%	-14%	-7%	15%	i	i
Cc1ccc(Cn2c(=N)c(C(=O)NC3CCCC3)cc3c(=O)n4ccccc4nc32)cc1	12%	1.6µM*	u	20%	i	i
COc1cccc(CNc2ncnc3nc[nH]c23)c1	x	x	x	x	u	i
O/N=C/c1cn(-c2ccccc2)nc1-c1ccccc1	-16%	6%	u	u	i	i
COC(=O)CSc1nc2ccc(C)cc2cc1C#N	16%	-27%	u	10%	i	i
CC(=O)N1CCc2c(sc(NC(=O)c3ccc4c(c3)OCCO4)c2C#N)C1	18µM*	18µM*	15µM*	12µM*	u	u
CCN1CCN(c2ccc(NC(=O)COc3ccccc3Cl)cc2)CC1	-8%	-5%	u	-8%	i	i
CCCC#Cc1ccc2c(c1)O[C@@H](CN(C)Cc1ccc3c(c1)OCO3)[C@H](C)CN([C@@H](C)CO)S2(=O)=O	u	x	x	u	u	21µM*
CC1=C(C(N)=O)C(c2ccccc2)n2nc(-c3cccc(C)c3)nc2N1 (stereo not drawn)	-5%	0%	-1%	7%	i	u
COc1cccc(CNc2cc(C)ccn2)c1O	7%	1%	9%	9%	i	i
Cc1ccc(-n2cc(CN3CCN(Cc4nccn4C)CC3)c(-c3cccc(C)c3)n2)cc1	-19%	17%	6%	u	i	u
COc1ccc(NC(=O)CCCC2CCCCC2)cc1S(=O)(=O)N1CCCCC1	-11%	u	u	-21%	9.2µM*	u
CC(C)c1ccc(NC(=O)C2CCN(c3ncnc4c3nc3n4CCCCC3)CC2)cc1	-1%	u	16µM*	-14%	i	i
CC(Sc1nnnn1-c1ccc(Cl)cc1)C(=O)NCC(=O)Nc1ccc(F)c(F)c1F (stereo not drawn)	3%	2%	14%	-12%	16µM*	i
CCCCCN1N=C(C)CC1=O	11%	1%	0%	9%	i	i
COc1ccc2nc(-c3ccc(N)cc3)[nH]c2c1	-13%	-5%[9.22 µM]	-8%	-1%	i	i
O=C1C(=O)N(CCS(=O)(=O)c2ccccc2)c2ccc(Cl)cc21	u	u	u	u	i	16µM*
O=C(Nc1cccc(C(F)(F)F)c1)Nc1ccc(N2CCCC2)c(S(=O)(=O)Nc2ccccc2Cl)c1	u	u	4.6µM*	8.2µM*	8.2µM*	7.3µM*
